PubChem BioAssay (NCI)
Several values for one entry are separate records, joined by “and”; a condition that tells them apart may be missing. Equal entries are not always repeated. This is part of a sample that, as a whole, favours compounds with a hit. Of some 83,000 tested, about 20% had one in any assay.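 Each cell line was grown in a 96-well plate and treated with one concentration of compound for 48 hours. Values below 10 were considered active.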 A number with no mark means an inactive call. Activity calls are given as the source filed them.

System: MDA-MB-468 breast
Assay: NCI-60 one-dose screen, 48 h (100 = growth as untreated, 0 = no growth, -100 = all killed)
Settings: 10 µM unless noted

Question: Which growth does the source give for `O=C(Nc1ccc(CN2CCOCC2)cc1)c1ccc(-c2cc(Cl)ccc2Cl)o1` here?
Answer: Its growth is -56.1% (active).

Question: With `O=C(NCCCN1CCCCC1)c1ccc(-c2nc3ccc4[nH]ncc4c3c3c2CCCC3)cc1` as the compound, how does the growth read?
Answer: Its growth is 35.4%.

Question: Which growth does the source give for `CCNCCCn1c2c(c3cc(OC)c(OC)cc3c1=O)C(=O)c1cc(OC)cnc1-2` here?
Answer: Its growth is 5.95% (active).

Question: How did the growth turn out when `O=[N+]([O-])c1cccc(SSc2cccc([N+](=O)[O-])c2)c1` was run?
Answer: Its growth is 109%.

Question: `CCN(CC)c1ccc(-c2cc(-c3cc(OC)c(OC)c(OC)c3)nc(N3CCC(O)CC3)c2C#N)cc1` was tested. Which growth did it give?
Answer: The growth was -48.2% (active).

Question: For `Nc1c(C(=O)Nc2ccccn2)sc2nc3c(cc12)C(O)CCC3` (stereo not given), which growth is on record?
Answer: Its growth is 15%.

Question: Which growth does the source give for `O=C(O)CCCCc1ccc([N+](=O)[O-])cc1` here?
Answer: The growth was 107% and 115%.

Question: Which growth does the source give for `[Cl][Ru].c1ccc(-c2cc(-c3ccccn3)nc(-c3ccccn3)c2)cc1.c1ccc(-c2ccnc3c2ccc2c(-c4ccccc4)ccnc23)cc1` here?
Answer: The growth was -66.3% (active).

Question: For `C=C(C)C1CC(O)C2(C)CCCC3C2C1CC(C)C3(C)CC/C(C)=C/C(O)C1CCC(=O)c2c(OC)cc(OC)cc21` (stereo not given), which growth is on record?
Answer: The growth was 0.0686% (active).

Question: Which growth does the source give for `O=c1cc(/C(=C2/C=CC=N2)c2ccc[nH]2)c2cc(Cl)ccc2o1` here?
Answer: Its growth is 2.6% (active).

Question: With `COc1cc(C)ccc1C(=O)c1ccc(C)cc1OC` as the compound, how does the growth read?
Answer: Its growth is -20.3% (active).

Question: How did the growth turn out when `O=C1Nc2ccc(Br)cc2/C1=N\N=C/c1cn(Cc2ccccc2)c2ccccc12` was run?
Answer: Its growth is -43% (active).

Question: For `CCNc1cc(S(=O)(=O)O)ccc1C`, which growth is on record?
Answer: Its growth is 97.2%.

Question: How did the growth turn out when `c1ccc2c(N3CCCCC3)ncnc2c1` was run?
Answer: The growth was 75.9%.

Question: Which growth does the source give for `NC[C@@H]1CCN(c2cc3c(cc2F)c(=O)n(N)c(=O)n3Cc2ccc(-c3ccccc3)cc2)C1` here?
Answer: The growth was 72.6%.

Question: Which growth does the source give for `O=C(Nc1cc(-c2cccnc2)nc(NCCCN2CCOCC2)n1)c1cc(Br)cc(C(F)(F)F)c1` here?
Answer: The growth was 52.8%.

Question: Which growth does the source give for `COc1ccc(/C(C)=C(\c2ccc(Cl)cc2)c2ccc(OCCN3CCCCCC3)cc2)cc1F` here?
Answer: Its growth is 35.3%.

Question: Which growth does the source give for `Cc1cc2nc3c(=O)[nH]c(=O)nc-3n(CC=O)c2cc1C` here?
Answer: The growth was 95.8%.

Question: `C/C(=C(/c1ccc(Cl)cc1)c1ccc(OCCN2CCCC2)cc1)c1ccccc1` was tested. Which growth did it give?
Answer: The growth was 62.4%.

Question: How did the growth turn out when `O=S(=O)(NCCCNc1cc(-c2cn(-c3ccccc3)nc2-c2ccccc2)ccn1)c1ccc(C(F)(F)F)cc1` was run?
Answer: Its growth is 40.7%.

Question: With `CN(C)c1ccc(Cc2cc(-c3ccccc3)nn(C/C(=N/O)c3ccccc3)c2=O)cc1` as the compound, how does the growth read?
Answer: Its growth is 57.1%.

Question: With `COc1cc(C2CC(=O)Nc3c2cc(Br)c2ccccc32)cc(Br)c1OC` (stereo not given) as the compound, how does the growth read?
Answer: The growth was 3.67% (active).

Question: How did the growth turn out when `N=c1c2cc(-c3ccccc3)oc2ncn1/N=C/c1ccc(Cl)cc1` was run?
Answer: The growth was 88.2%.

Question: For `COc1cc(-c2nc3sccn3c2-c2ccnc(NCCNS(=O)(=O)c3ccc(F)cc3)n2)ccc1F`, which growth is on record?
Answer: The growth was 4.24% (active).

Question: Which growth does the source give for `O=c1cc(CSc2nnc(-c3ccc(F)cc3)o2)c2ccc3ccccc3c2o1` here?
Answer: Its growth is 101%.

Question: For `COc1ccc(C2=NN(C(=O)c3ccc(S(C)(=O)=O)cc3)C(c3ccc(OC)c(OC)c3)C2)c(OC)c1` (stereo not given), which growth is on record?
Answer: The growth was 87%.

Question: For `Oc1ccccc1-c1nnco1`, which growth is on record?
Answer: The growth was 88.7%.

Question: How did the growth turn out when `Cn1cc(-c2csc(-c3cn(C)c4ccc(F)cc34)n2)c2cnccc21` was run?
Answer: The growth was -49.2% (active).

Question: Which growth does the source give for `CCOc1cccc(/C=N/NC(=O)c2cccc(Nc3ccnc(C(F)(F)F)c3)c2)c1O` here?
Answer: The growth was 31.4%.

Question: For `COC(=O)c1cnc2c(c1)Oc1ccccc1-c1ccnn1-2`, which growth is on record?
Answer: The growth was 101%.

Question: With `C[C@@H]1C[C@@H]([C@@H](CC2CC(=O)NC(=O)C2)OC(=O)CC(=O)c2ccccc2)C(=O)[C@@H](C)C1` as the compound, how does the growth read?
Answer: The growth was 10.9%.

Question: Which growth does the source give for `CC(=O)O[C@]1(C(C)=O)CC[C@H]2[C@@H]3C=C(Cl)C4=CC(=O)CC[C@]4(C)[C@H]3CC[C@@]21C` here?
Answer: Its growth is 105%.

Question: With `CCOC(=O)Sc1ncnc2nc[nH]c12` as the compound, how does the growth read?
Answer: Its growth is 75.3%.

Question: How did the growth turn out when `COc1ccc(CCn2cncc2-c2c[nH]c3ccccc23)cc1` was run?
Answer: The growth was 94.5%.

Question: For `N#CSCc1cc(Cl)c(CSC#N)cc1Cl`, which growth is on record?
Answer: Its growth is 66%.

Question: `O=c1oc2cc(OS(=O)(=O)c3ccccc3)ccc2c2c1CCCCC2` was tested. Which growth did it give?
Answer: The growth was 44.3%.

Question: With `CN(C)S(=O)(=O)Oc1ccc(-c2sc3cc(OS(=O)(=O)N(C)C)ccc3c2C(=O)c2ccc(OCCN3CCCCC3)cc2)cc1` as the compound, how does the growth read?
Answer: The growth was 61.7%.

Question: For `O=C(NCCCNC(=O)OCc1ccc2c(Br)cc(Br)c(O)c2n1)OCc1ccc2c(Br)cc(Br)c(O)c2n1`, which growth is on record?
Answer: The growth was -72% (active).

Question: With `N#CC1C(=O)NC(c2ccccc2[N+](=O)[O-])c2sc3c(F)cccc3c21` (stereo not given) as the compound, how does the growth read?
Answer: Its growth is -49% (active).

Question: For `O=C1NC(=O)/C(=C\c2ccncc2)N1`, which growth is on record?
Answer: The growth was 102%.
